Source: PubChem BioAssay
E coli growth-1 – E. coli V3065 growth inhibition, primary screen, counter-screen for AddAB inhibitor project, absorbance, OD600. 18 h. 330,000 tested, 0.27% active. inhibition, % at 11.9 µM;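 active means inhibition above the campaign's mean inhibition across all tested compounds plus 3 SD, cut at about 9.9% in these data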;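 further: uninfected addAB+ strain grown without phage in ampicillin broth; 0% = DMSO wells and 100% = ciprofloxacin 0.95 µg/ml wells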
Tat export inh – E. coli Tat export inhibitors, primary screen, MC4100, TorA-mCherry reporter, fluorescence, single point; inhibition, % at 10 µM; 340,000 tested, 0.036% active; AID 488895, 2010;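 active means mean replicate inhibition at least 50% and at least half of replicates individually reaching 50%; inconclusive means only one of the two criteria met; inactive means neither criterion met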;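 further: exported cargo escapes ClpAP degradation while cytoplasmic cargo is degraded and loses fluorescence; 0% = median of neutral control wells and 100% = median of NaSCN control wells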
AI-2 QS modul – Vibrio harveyi AI-2 quorum sensing modulators, primary screen, JMH597 strain, luminescence/OD600 ratio; Vibrio harveyi JMH597 AI-2 luminescence/OD600 ratio, 9 h; active compounds read low; strain lacks LuxN and CqsS sensors; 0 = neutral-control median; activity change, % at 7.5 µM; 300,000 tested, 0.4% active; in the data active means activity change below about -75%, passing the limit was not always enough; inconclusive means no clear call, values can overlap the other calls;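 further: luminescence divided by OD600 gain over 9 h not by final OD600 alone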
AddAB inh – growth inhibition of E. coli expressing H. pylori AddAB, primary screen, AddAB inhibitor project, absorbance; AID 435030, 2010; 330,000 tested, 0.29% active; inhibition, % at 11.9 µM; in the data active means inhibition above about 12%;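 further: 0% = vehicle wells of infected cells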
phage Ecoli inh – growth loss of phage-infected E. coli, primary screen, RecBCD inhibitor project, absorbance, with phage, HTS. 360,000 tested, 0.26% active. AID 651602, 2012. inhibition, % at 11.9 µM; in the data active means inhibition above about 11%
E coli growth-2 – E. coli growth inhibition, primary screen, OD600. Escherichia coli growth, 23 h; active compounds read low. OD600 absorbance (test concentration not listed). 330,000 tested, 0.21% active. AID 1053175, 2014;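 active means OD600 absorbance below the run mean of sample wells minus 3.6 SD, in any replicate, cut at about 0.56 in these data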
AddAB confirm – growth loss of phage-infected E. coli expressing H. pylori AddAB, confirmation, AddAB inhibitor project, absorbance, E. coli V3065, T4 phage, triplicate; shares compounds with AddAB inh; OD; T4 phage with gene 2 nonsense mutations; inhibition, % at 11.9 µM; 880 tested, 64% active;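 active means mean inhibition above a set limit taken from the earlier primary screen, cut at about 13% in these data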;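 further: higher means less bacterial growth since AddAB block lets phage replicate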
RecBCD counter – growth loss of RecBCD+ E. coli with mutant T4 phage, counter-screen for AddAB inhibitor project, absorbance, V66 E. coli; shares compounds with AddAB inh; 880 tested, 73% active; inhibition, % at 11.9 µM; OD growth;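 active means mean inhibition above the mean of solvent-only control wells plus 3 SD, cut at about 4% in these data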;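 further: optical density read after an 18 h incubation at 37 °C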
bact viab count – bacterial viability inhibition counter-screen, confirmation, counter-screen for AddAB inhibitor project, absorbance; shares compounds with AddAB inh; absorbance (AddAB counterscreen); inhibition, % at 11.9 µM; 880 tested, 35% active; AID 488956, 2010; in the data active means inhibition above about 25%
RecBCD conf – growth loss of phage-infected RecBCD+ E. coli, confirmation, RecBCD inhibitor project, absorbance, E. coli V66, T4 gene 2 phage. shares compounds with phage Ecoli inh. E. coli V66 + T4 2- phage, growth OD. inhibition, % at 11.9 µM. 890 tested, 45% active;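 active means mean inhibition over triplicates exceeding the hit threshold derived in the original primary screen, cut at about 11% in these data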
Ecoli viability – E. coli viability inhibition, counter-screen for RecBCD inhibitor project, absorbance, high throughput. AID 651983, 2013. inhibition, % at 11.9 µM. 890 tested, 29% active. shares compounds with phage Ecoli inh. absorbance (OD) growth; in the data active means inhibition above about 20%;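 further: E. coli strain V66 grown with compound alone and no phage infection; 0% = bacteria with DMSO vehicle only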
AddAB counter – growth loss of phage-infected AddAB-carrying E. coli, confirmation, counter-screen for RecBCD inhibitor project, absorbance, E. coli V3065, T4 phage. 890 tested, 45% active. shares compounds with phage Ecoli inh. inhibition, % at 11.9 µM. E. coli expressing H. pylori AddAB + T4 phage, OD growth; gene 2 mutant T4, recBCD-deleted host;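 active means mean inhibition above the solvent-only control wells' mean plus 3 SD, cut at about 22% in these data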;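 further: higher means less bacterial growth from phage killing when AddAB is blocked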
* hit, by the source's call; i = inactive; ? = inconclusive; / = no result shown; ! = a repeat was not active. The list is not random: actives were taken first. Their share in the collection is about 0.79%.

SMILES	E coli growth-1	Tat export inh	AI-2 QS modul	AddAB inh	phage Ecoli inh	E coli growth-2	AddAB confirm	RecBCD counter	bact viab count	RecBCD conf	Ecoli viability	AddAB counter
Cc1cccc(C)c1OCc1cc(C(=O)N(C)Cc2nc3ccccc3[nH]2)no1	16.5*	-10.5	12.3	26.0*	14.3*	0.571	18.8*	11.3*	16.0	10.8	14.1	38.5*
CCn1cc(C(=O)Nc2ncccc2O)c(=O)c2cc(F)c(N3CCN(C(=O)c4ccco4)CC3)cc21	63.6*	-5.4	27.2	92.7*	14.6*	0.112*	101.8*	4.9*	77.3*	2.5	3.3	85.8*
CC12CCC(C(=O)N(CSC(=S)NN=Cc3ccccc3O)C1=O)C2(C)C (configuration not stated)	/	/	/	/	/	0.705	/	/	/	/	/	/
Cc1ccc(C)n1-c1nnc(N2CCC(C(=O)N3CCN(C)CC3)CC2)s1	-2.8	-5.0	26.2	4.0	2.7	0.746	/	/	/	/	/	/
COC(=O)c1ccc(COc2ccccc2C=C(C#N)C(=O)NC(C)C)cc1	/	/	/	/	/	0.679	/	/	/	/	/	/
Cc1sc2ncnc(OCC(=O)N3CCN(S(=O)(=O)c4ccc(Cl)cc4)CC3)c2c1C	0.0	4.1	20.6	3.1	3.1	0.686	/	/	/	/	/	/
COc1ccc(C(=O)NNC(=S)NC(=O)c2ccc(OC)cc2)cc1	3.8	-1.7	36.8	-2.5	-0.8	/	/	/	/	/	/	/
CCN1/C(=C/C(C)=C/c2sc3ccccc3[n+]2CC)Sc2ccccc21	37.5*	i	-170.1*	32.7*	13.7*!	0.208*	54.6*	20.3*	58.1*	23.3*	25.5*	67.5*
Oc1cccc(C(Nc2nccs2)c2ccc3cccnc3c2O)c1 (configuration not stated)	16.0*	-9.1	-85.0*	18.3*	15.6*	0.643	19.2*	17.0*	16.3	8.6	9.2	16.1
CCCCC(=O)NC(c1ccc(C(C)C)cc1)c1ccc2cccnc2c1O (configuration not stated)	20.4*	-4.0	26.1	16.9*	17.1*	0.688	17.9*	15.4*	16.8	9.3	9.9	16.1
C=C1c2cccc(O)c2C(O)=C2C(=O)[C@]3(O)C(O)=C(C(N)=O)C(=O)[C@@H](N(C)C)[C@@H]3[C@@H](O)[C@H]12	47.0*	140.3*	-83.3*	57.3*	100.2*	0.059*	96.7*	99.0*	96.8*	103.8*	105.0*	104.3*
COC(=O)C=Cc1ccccc1CN1C(CC(=O)OC)c2ccccc2S1(=O)=O (configuration not stated)	/	/	/	/	/	0.661	/	/	/	/	/	/
CC(=O)NC(c1ccco1)c1cc(Cl)c2cccnc2c1O (configuration not stated)	/	/	/	/	5.8	/	/	/	/	/	/	/
Oc1c(C(c2ccc(Cl)cc2)N2CCCC2)cc(Cl)c2cccnc12 (configuration not stated)	23.5*	-2.8	-120.6*	17.4*	19.5*	0.589	2.7	8.4*	1.1	7.0	8.2	6.8
O=C(CNC(=O)c1ccc([N+](=O)[O-])cc1)NN=Cc1ccc(OC(=O)c2ccccc2)cc1	/	/	/	/	/	0.732	/	/	/	/	/	/
COc1cccc(NC(=O)CCC(=O)Nc2cccc(OC)c2)c1	1.2	6.1	24.9	4.6	5.5	0.685	/	/	/	/	/	/
CCOC(=O)c1cccc(NC(=S)N2CCN(c3ncc4c(=O)c(C(=O)O)cn(CC)c4n3)CC2)c1	5.7	9.1	4.1	6.6	4.7	0.684	/	/	/	/	/	/
COc1c(F)c(F)cc2c(=O)c(C(=O)O)cn(C3CC3)c12	98.0*	67.6*	13.3	97.8*	94.9*	0.05*	98.2*	98.8*	102.3*	98.5*	98.7*	98.3*
Nc1c(Cl)ncnc1N/N=C/c1ccc2ccccc2n1	24.0*	-2.0	/	26.5*	25.7*	/	23.4*	18.1*	20.5	11.1*	12.2	20.4
N#C/C(=C\c1ccc([N+](=O)[O-])o1)c1nc2ccccc2[nH]1	16.6*	/	55.1	93.5*	13.0*	0.614	100.1*	16.0*	94.3*	11.4*	11.9	76.5*
COCC=CC1=CC2=CC(=O)C(C)(OC(=O)C3CCCC3)C(=O)C2=CO1 (configuration not stated)	/	/	/	/	/	0.683	/	/	/	/	/	/
CC(=O)N1c2ccccc2C2CCCCC21 (configuration not stated)	/	/	/	/	/	0.628	/	/	/	/	/	/
CN1CCN(C(c2ccc(C(F)(F)F)cc2)c2ccc3cccnc3c2O)CC1 (configuration not stated)	26.6*	/	/	17.3*	16.6*	/	11.8	9.7*	7.3	3.6	4.4	7.4
Oc1ccc2ccccc2c1/C=N/Nc1nnc(-c2ncc[nH]2)c2ccccc12	14.3*	2.9	24.0	18.6*	16.7*	/	21.6*	24.2*	22.9	17.4*	21.8*	27.3*
CC(C)N1CCc2c(sc(NC(=O)c3ccc([N+](=O)[O-])o3)c2C(N)=O)C1	99.7*	30.7	-89.5*	99.8*	34.2*	/	102.2*	47.9*	103.0*	37.7*	62.0*	102.9*
